The target in assay [1] is Rap guanine nucleotide exchange factor 3 (Homo sapiens) (UniProt O95398). The experiment in a line: Confirmatory qHTS for antagonist of cAMP-regulated guanine nucleotide exchange factor 3 (EPAC1) (AID 1645880). Note: nearly all actives have a fitted effect of over 55% in size. Note: potency is the fitted concentration of half-maximal effect. The settings on record: EPAC1 Rap1B-BODIPY-GDP exchange, fluorescence; activity, negative = inhibition: at 115 µM (top of the series). The method, boiled down:
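Nucleotide exchange uses 100 nM EPAC1, 250 nM RAP1B-BODIPY-GDP and 50 uM GDP, with compounds in a concentration-titration series. After 5 min at room temperature, fluorescence (480 nm ex/540 nm em) is read every 5 min for 30 min. Data are normalized to control ATA and DMSO.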
Background: qHTS replaces the single test concentration by a dilution series.

For assay [2] the target is unchanged. The experiment in a line: Confirmatory qHTS for agonist of cAMP-regulated guanine nucleotide exchange factor 3 (EPAC1) (AID 1645881). Note: nearly all actives have a fitted effect of over 75% in size. Note: potency is the fitted concentration of half-maximal effect.
Assay [3] has as its target Rap guanine nucleotide exchange factor 4 (Homo sapiens) (UniProt Q8WZA2). The experiment in a line: Confirmatory qHTS for antagonist of cAMP-regulated guanine nucleotide exchange factor 4 (EPAC2) (AID 1645885). Note: nearly all actives have a fitted effect of over 25% in size. Note: potency is the fitted concentration of half-maximal effect.
Assay [4] concerns the target Rap guanine nucleotide exchange factor 3 (Homo sapiens) (UniProt O95398). The experiment in a line: Counterscreen qHTS for antagonist of cAMP-regulated guanine nucleotide exchange factor 3 (EPAC1) (AID 1645888).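 Note: fluorescence loss as bound BODIPY-GDP is released from Rap1B.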 The method, boiled down: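 Rap1B–BODIPY-GDP (250 nM) with 50 uM GDP; compounds pin-transferred to 9.74 nM–152 uM final (activator) or from 7.32 nM upwards (inhibitor). Fluorescence Ex/Em 480/540 nm read at 5 and 30 min, then after adding cAMP or buffer, at room temperature.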
Background: Counterscreens check selectivity or assay interference.

The structures appear in SMILES notation. Inconclusive results are not listed. Values without a mark were called inactive. Active and inactive are the calls of the source. Calls come from the whole dose curve; as a rule, active = well fitted curve in the direction sought with a large enough effect; inconclusive = small, poorly fitted or top-dose-only effect, or another doubt; inactive = no such curve, though single readings can be large; an effect the other way counts as inactive or inconclusive.

The values that follow come from PubChem BioAssay (NCATS).

Sequence of Rap guanine nucleotide exchange factor 3 (Homo sapiens) (O95398 whole entry, looked up): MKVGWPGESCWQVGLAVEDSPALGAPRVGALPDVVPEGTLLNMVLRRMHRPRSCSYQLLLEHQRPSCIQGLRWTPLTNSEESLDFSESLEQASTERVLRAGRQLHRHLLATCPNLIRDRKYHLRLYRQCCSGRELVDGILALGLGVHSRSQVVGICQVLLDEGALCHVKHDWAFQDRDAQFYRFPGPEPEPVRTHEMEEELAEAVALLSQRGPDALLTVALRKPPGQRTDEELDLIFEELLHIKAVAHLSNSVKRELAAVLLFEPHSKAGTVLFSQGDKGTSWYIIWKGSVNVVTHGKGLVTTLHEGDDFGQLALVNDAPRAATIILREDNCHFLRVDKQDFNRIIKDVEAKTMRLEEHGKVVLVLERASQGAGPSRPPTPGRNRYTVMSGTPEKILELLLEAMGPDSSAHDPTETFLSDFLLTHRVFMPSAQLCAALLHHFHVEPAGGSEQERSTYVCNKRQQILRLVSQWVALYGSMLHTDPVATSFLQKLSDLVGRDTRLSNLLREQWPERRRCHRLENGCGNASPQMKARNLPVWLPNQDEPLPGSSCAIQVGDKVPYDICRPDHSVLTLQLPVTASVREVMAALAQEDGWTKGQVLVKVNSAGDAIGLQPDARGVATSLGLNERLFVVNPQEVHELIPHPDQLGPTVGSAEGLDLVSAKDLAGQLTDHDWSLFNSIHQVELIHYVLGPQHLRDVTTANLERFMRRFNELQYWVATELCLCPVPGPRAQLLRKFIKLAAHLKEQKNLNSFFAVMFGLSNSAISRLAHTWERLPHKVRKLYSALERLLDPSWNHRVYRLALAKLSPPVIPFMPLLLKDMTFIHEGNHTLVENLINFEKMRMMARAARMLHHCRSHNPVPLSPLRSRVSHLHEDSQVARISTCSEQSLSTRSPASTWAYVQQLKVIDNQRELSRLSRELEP
Sequence of Rap guanine nucleotide exchange factor 4 (Homo sapiens) (Q8WZA2 whole entry, looked up): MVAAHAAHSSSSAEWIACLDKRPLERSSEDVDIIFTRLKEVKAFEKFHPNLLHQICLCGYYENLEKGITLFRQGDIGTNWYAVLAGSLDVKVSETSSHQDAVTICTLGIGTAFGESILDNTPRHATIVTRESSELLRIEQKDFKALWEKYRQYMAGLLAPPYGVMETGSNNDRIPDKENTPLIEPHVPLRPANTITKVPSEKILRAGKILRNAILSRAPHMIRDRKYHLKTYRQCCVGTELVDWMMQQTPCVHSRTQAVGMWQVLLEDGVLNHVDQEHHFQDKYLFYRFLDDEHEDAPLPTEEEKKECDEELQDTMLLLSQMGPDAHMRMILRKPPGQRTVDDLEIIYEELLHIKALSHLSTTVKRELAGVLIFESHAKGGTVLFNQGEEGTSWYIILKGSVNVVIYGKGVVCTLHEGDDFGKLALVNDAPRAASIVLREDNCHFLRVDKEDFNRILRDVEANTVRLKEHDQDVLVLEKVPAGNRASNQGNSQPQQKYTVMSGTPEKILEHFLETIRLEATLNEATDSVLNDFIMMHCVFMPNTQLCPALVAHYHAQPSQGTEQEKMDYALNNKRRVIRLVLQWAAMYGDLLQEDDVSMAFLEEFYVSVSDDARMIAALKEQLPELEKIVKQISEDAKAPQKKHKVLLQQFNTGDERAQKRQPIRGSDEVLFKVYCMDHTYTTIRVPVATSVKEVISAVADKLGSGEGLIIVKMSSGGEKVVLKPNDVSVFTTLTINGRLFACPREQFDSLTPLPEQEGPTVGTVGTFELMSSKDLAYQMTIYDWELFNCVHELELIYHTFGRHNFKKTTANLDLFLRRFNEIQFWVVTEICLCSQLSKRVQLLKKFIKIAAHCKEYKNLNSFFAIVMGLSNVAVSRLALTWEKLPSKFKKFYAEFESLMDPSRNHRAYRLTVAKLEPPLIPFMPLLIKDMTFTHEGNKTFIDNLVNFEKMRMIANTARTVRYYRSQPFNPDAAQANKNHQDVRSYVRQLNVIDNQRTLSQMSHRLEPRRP

`Cc1cc2ccccn2c1C(=O)c1ccc(Cl)c([N+](=O)[O-])c1`: the Potency result in assay [1], in assay [2], in assay [3] and in assay [4] was “inactive” in each case.
As to `COc1cc(NC(=O)CCNC(=O)Cn2ccc3ccccc3c2=O)cc(OC)c1OC`, the Potency result in assay [1], in assay [2], in assay [3] and in assay [4] was “inactive” each time.
In the case of `COc1ccc(Br)cc1CN(C)CC(=O)Nc1c(Cl)cccc1Cl`, the Potency result in assay [1], in assay [2] and in assay [4] was “inactive” throughout. Further, the Potency in assay [3] was 13.5 µM (active).
With `N#CC(C#N)=C1C=C2C=C(N3CCOCC3)CCC2CC1` (stereo not drawn), the Potency entry in assay [1] and in assay [4] was “inactive” each time. Also, the Potency in assay [2] is 44.7 µM (active); in assay [3] it was 37.9 µM (active).
With `O=S(=O)(Nc1ccccc1N1CCCCC1)c1cccs1`, the Potency result in assay [1], in assay [2] and in assay [4] was “inactive” throughout. Moreover, the Potency in assay [3] was 19 µM (active).
As for `CCc1ccc(CNC(=O)Cn2nc(C)n3c(cc4cc(C)ccc43)c2=O)cc1`, the Potency entry in assay [1], in assay [2] and in assay [4] was “inactive” each time. For the same molecule, in assay [3], the outcome is “inactive [at 12.7 µM]”.
Take `CCOc1ccc(-n2cnc3scc(-c4ccc(OC)c(OC)c4)c3c2=O)cc1`: the Potency result in assay [1], in assay [2], in assay [3] and in assay [4] was “inactive” throughout.
Regarding `CC(NC(=O)c1ccc(Br)s1)c1ccncc1` (stereo not drawn), the Potency entry in assay [1], in assay [2], in assay [3] and in assay [4] was “inactive” in each case.
For the molecule `CC(=O)c1ccccc1NC(=O)COC(=O)CSCC(=O)Nc1cc(C)on1`, the Potency entry in assay [1], in assay [2], in assay [3] and in assay [4] was “inactive” each time.
`O=C1CSC(c2ccc(Cl)cc2Cl)N1c1ccccn1` (stereo not drawn): the Potency entry in assay [1], in assay [2], in assay [3] and in assay [4] was “inactive” in each case.
For `O=C(O)CSCC(=O)N(Cc1ccccc1)c1nc(-c2ccccc2)c(-c2ccccc2)s1`, the Potency in assay [1] and in assay [3] was 67.5 µM (active) throughout. Also, the Potency result in assay [2] and in assay [4] was “inactive” throughout.
Consider `O=C1/C(=C\c2cccnc2)Sc2ccccc21`, for which the Potency entry in assay [1], in assay [2], in assay [3] and in assay [4] was “inactive” throughout.
For the molecule `Cc1oc2cc(Br)c(O)c(Br)c2c1C(=O)c1ccccc1`, the Potency entry in assay [1], in assay [2], in assay [3] and in assay [4] was “inactive” in each case.
With `COC(=O)c1c(SC)nc2ccccc2c1OCc1ccc(Cl)cc1`, the Potency result in assay [1], in assay [2], in assay [3] and in assay [4] was “inactive” each time.
Regarding `Cc1ccccc1SCC(=O)Nc1cc(C(F)(F)F)ccc1N1CCOCC1`, the Potency entry in assay [1], in assay [2] and in assay [4] was “inactive” each time. In assay [3], the Potency is 2.39 µM (active).
With `CCOc1ccccc1NC(=O)c1ccccc1-c1ccccc1`, the Potency entry in assay [1], in assay [2], in assay [3] and in assay [4] was “inactive” throughout.
For `COc1cc(SC)ccc1C(=O)NC1CCCc2ccccc21` (stereo not drawn), the Potency result in assay [1], in assay [2] and in assay [4] was “inactive” in each case. In addition, the Potency in assay [3] is 30.1 µM (active).
In the case of `COCc1ccccc1C1=CC(=O)C[C@H](c2ccc(F)cc2)C1`, the Potency result in assay [1], in assay [2], in assay [3] and in assay [4] was “inactive” throughout.
On to `COc1ccc(-c2nc3ccccc3n2Cc2ccccc2)cc1`, for which the Potency entry in assay [1], in assay [2], in assay [3] and in assay [4] was “inactive” each time.
With `COc1ccc(NC(=O)CN(C)C(=O)c2cn(-c3ccccc3)nc2-c2cccnc2)cc1`, the Potency entry in assay [1], in assay [2], in assay [3] and in assay [4] was “inactive” throughout.
As for `CCOc1ccccc1N1CCN(C(=O)c2cc3c(s2)CCC3)CC1`, the Potency result in assay [1], in assay [2], in assay [3] and in assay [4] was “inactive” each time.
Consider `Cc1ccc(C)c(NC(=O)N2CCN3CCCCC3C2)c1` (stereo not drawn), for which the Potency result in assay [1], in assay [2], in assay [3] and in assay [4] was “inactive” in each case.
